VDR inh: Inhibitors of the vitamin D receptor (VDR): qHTS | Vitamin D3 receptor (Homo sapiens), P11473 | 400,000 tested, 0.93% active | Potency, µM, inactives show max response, negative = inhibition, most hits filed as inhibitors | VDR-SRC2-3 peptide fluorescence polarization, 2 h | AID 504847, 2011
Target sequence (P11473 whole entry, looked up): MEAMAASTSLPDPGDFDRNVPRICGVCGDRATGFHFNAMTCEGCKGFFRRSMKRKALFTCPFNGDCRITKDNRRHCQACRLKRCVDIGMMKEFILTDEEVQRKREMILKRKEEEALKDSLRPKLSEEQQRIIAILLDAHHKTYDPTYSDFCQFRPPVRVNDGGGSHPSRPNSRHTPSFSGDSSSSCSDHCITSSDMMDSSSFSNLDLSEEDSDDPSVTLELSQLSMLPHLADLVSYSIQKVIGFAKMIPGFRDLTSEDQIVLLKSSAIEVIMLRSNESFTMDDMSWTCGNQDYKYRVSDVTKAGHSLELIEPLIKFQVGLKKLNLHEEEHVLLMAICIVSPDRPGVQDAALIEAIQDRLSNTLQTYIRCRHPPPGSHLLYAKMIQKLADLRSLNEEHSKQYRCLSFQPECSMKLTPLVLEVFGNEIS
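Inhibition of the VDR/SRC2-3 peptide interaction is quantified by fluorescence polarization. Compounds (23 nl, pintool) incubate with the reagents for 2 hours at ambient room temperature.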
Sfp PPTase inh: qHTS Assay for Inhibitors of Bacillus subtilis Sfp phosphopantetheinyl transferase (PPTase); 4'-phosphopantetheinyl transferase ffp (Bacillus subtilis), Q9F4F7; 310,000 tested, 3.5% active; Biochemical Sfp PPTase activity, qHTS; Potency, µM, inactives show largest response in the series, negative = inhibition, actives largely listed as inhibitors;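 further: the enzyme is Sfp with the accession as filed and its product quenches rhodamine fluorescence; 0% = enzyme reaction without inhibitor and -100% = no enzyme wells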
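Fluorescence-quenching assay with 15 nM Sfp, 5 uM rhodamine-CoA and 12.5 uM BHQ-2-labelled ybbR peptide in pH 7.6 Hepes/MgCl2 buffer. Enzyme was pre-incubated with compound for 15 min at room temperature. Rate was taken from the 30-min fluorescence change (525/598 nm).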
Tau fluor cs: Counterscreen qHTS for Inhibitors of Tau Fibril Formation, Fluorescence Polarization; 280,000 tested, 0.93% active; Potency, µM (doses to about 57.7 µM), inactives show at the highest dose activity change, negative = decrease; AID 1463, 2008; tau K18 P301L Alexa594 fluorescence, heparin fibrillization; further: nearly all actives have a fitted effect of over 55% in size
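Human K18 P301L tau (15 uM unlabeled plus 0.24 uM Alexa 594-labeled, final) in 100 mM sodium acetate pH 7 was mixed with compound and 20 uM heparin and incubated 6 hr at 37 C.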
Tau fibril ThT: qHTS for Inhibitors of Tau Fibril Formation, Thioflavin T Binding | recombinant tau K18 P301L (four-repeat tau fragment), heparin-induced fibrillization, ThT fluorescence | Potency, µM (titrated, usually from 57.4 µM), for the others: at the top dose activity, negative = inhibition, most hits filed as inhibitors | 270,000 tested, 2.1% active; further: nearly all actives have a fitted effect of over 55% in size
Target sequence (P10636 561-689 P618L limits assumed): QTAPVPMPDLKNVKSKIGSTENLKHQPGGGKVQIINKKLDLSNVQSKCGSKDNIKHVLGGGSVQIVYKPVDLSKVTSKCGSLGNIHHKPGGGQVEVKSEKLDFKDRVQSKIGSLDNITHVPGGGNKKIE
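Aggregation was driven by heparin (20 uM final) acting on recombinant tau […] bearing P301L in 100 mM sodium acetate pH 7; fibrils were detected with Thioflavin T.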
Tau FP inhib: qHTS for Inhibitors of Tau Fibril Formation, Fluorescence Polarization | K18 P301L tau heparin fibrillization, Alexa594 FP, 6 h | Potency, µM (doses to about 57.7 µM), for the others: at the top dose activity, negative = inhibition, hits mostly inhibitors | 280,000 tested, 0.39% active; further: nearly all actives have a fitted effect of over 55% in size
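Human K18 P301L fragment (15 uM unlabeled plus 0.24 uM Alexa 594-labeled) in 100 mM sodium acetate pH 7 with compound, aggregation induced by 20 uM heparin for 6 hr at 37 C. ThT (30 uM) added for 1 hr, then Alexa 594 FP read.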
PLK1 PBD inh: qHTS for Inhibitors of PLK1-PDB (polo-like kinase 1 - polo-box domain): Primary Screen; Potency, µM, without a hit: max response, negative = inhibition, actives largely listed as inhibitors; Serine/threonine-protein kinase PLK1 (Homo sapiens), P53350; 360,000 tested, 2.8% active; Plk1 PBD binding of FITC phosphopeptide, fluorescence polarization; further: series mostly up to about 57 µM; nearly all actives have a fitted effect of over 65% in size
* = called active by the depositor; ! = not active in a repeat; [ ] = remark or other dose. Rows were chosen to be rich in hits. Some 6% of all compounds tested hit in one or more screens of this group. The call rests on the fitted dose curve; in most records, active means well fitted curve in the direction sought with a large enough effect; inconclusive means small, poorly fitted or top-dose-only effect, or another doubt; inactive means no such curve, though single readings can be large; an effect the other way counts as inactive or inconclusive. Unless noted, on the % scale 0 is the no-effect control and ±100 the full control effect; potency means the concentration at half of the fitted maximal effect.

For Cc1ccc(NC(=O)CSc2nccn(-c3ccc4c(c3)OCCO4)c2=O)cc1 the results were VDR inh -15% and PLK1 PBD inh -30%.
COc1cccc(CNC(=O)c2ccc(-n3c(C)cc4c3CCCC4)cc2)c1 was read as VDR inh 12%, Tau fluor cs -19%, Tau fibril ThT inconclusive and Tau FP inhib inconclusive.
Screening COc1cccc(/C=N/Nc2nn3cnnc3c3ccccc23)c1 returned VDR inh -7%, Sfp PPTase inh 56µM*, Tau fluor cs 4%, Tau fibril ThT 10%, Tau FP inhib 6% and PLK1 PBD inh 1%.
`Cc1ccc(C)c(C(=O)CN2C(=O)c3ccccc3C2=O)c1` gave VDR inh 13%, Sfp PPTase inh 8% and PLK1 PBD inh -9%.
Screening S=c1[nH]nc(NCCCN2CCOCC2)s1 returned VDR inh 89µM*, Sfp PPTase inh 35µM*, Tau fluor cs -9%, Tau fibril ThT inconclusive, Tau FP inhib inconclusive and PLK1 PBD inh 12µM*.
C/C(=N\NS(=O)(=O)c1ccc([N+](=O)[O-])cc1)c1cccs1 was read as VDR inh inconclusive, Sfp PPTase inh 1%, Tau fluor cs -18%, Tau fibril ThT inconclusive, Tau FP inhib 6% and PLK1 PBD inh 27µM*.
`Cc1ccc(-c2nn(-c3ccccc3)cc2CO)o1` gave VDR inh -4%, Sfp PPTase inh -27%, Tau fluor cs 3%, Tau fibril ThT -7%, Tau FP inhib inconclusive and PLK1 PBD inh -2%.
For Cc1c(Cl)cccc1NC(=S)Nc1ccc(S(=O)(=O)Nc2ncccn2)cc1 the results were VDR inh -21% and PLK1 PBD inh -16%.
CN1C(=O)N(CC(=O)Nc2ccc3c(c2)OCO3)C(=O)C12CCCCC2 was read as PLK1 PBD inh -1%.
CC(=O)Nc1ccc(N=NN2CCOCC2)cc1 was read as VDR inh inconclusive, Sfp PPTase inh 6%, Tau fluor cs -27%, Tau fibril ThT 10µM*, Tau FP inhib -11% and PLK1 PBD inh -13%.
Cc1ccc(C)n1-c1ccc(C(=O)NN)cc1 was read as VDR inh inconclusive, Sfp PPTase inh -1%, Tau fluor cs -9%, Tau fibril ThT -16%, Tau FP inhib 3% and PLK1 PBD inh 3µM*.
For COc1ccc(OC)c(NC(=O)CCCCCn2nnc3ccccc3c2=O)c1 the results were VDR inh -19%, Sfp PPTase inh 8% and PLK1 PBD inh -11%.
`O=C(CCC(=O)N1Cc2ccccc2Oc2ncccc21)NCc1ccccc1Cl` gave VDR inh -11%, Tau fluor cs 4%, Tau fibril ThT 7% and Tau FP inhib -6%.
Cc1ccccc1NC(=S)C1=C(O)c2sccc2N(C)S1(=O)=O was read as VDR inh inconclusive, Sfp PPTase inh 56µM*, Tau fluor cs -11%, Tau fibril ThT inconclusive, Tau FP inhib -3% and PLK1 PBD inh inconclusive.
For CC(=O)N1C(=O)/C(=C2\SC(=S)N(NS(=O)(=O)c3ccc(C)cc3)C2=O)c2ccccc21 the results were VDR inh 2%, Sfp PPTase inh 45µM*, Tau fluor cs inconclusive, Tau fibril ThT 14µM*, Tau FP inhib inconclusive and PLK1 PBD inh 17µM*.
For CCOc1cc(C2C(C(=O)OC)=C(C)NC3=C2C(=O)c2ccccc23)c(Br)cc1OC (stereo not given) the results were VDR inh -4%, Tau fluor cs 16µM*[quencher], Tau fibril ThT inconclusive and Tau FP inhib 0%.
Screening Cc1cc(Cl)c(OCCOCCN2CCCC(C)C2)c(Br)c1 (stereo not given) returned VDR inh -7%, Sfp PPTase inh -14%, Tau fluor cs -5%, Tau fibril ThT -13%, Tau FP inhib -2% and PLK1 PBD inh 9%.
Screening CCOC(=O)c1c(C)[nH]c(C(=O)CN2CCN(CC)CC2)c1C returned VDR inh -3%, Sfp PPTase inh 79µM*, Tau fluor cs 4%, Tau FP inhib 9% and PLK1 PBD inh 4%.
For Cc1cc(C)c2c(c1)cc(C)c1nnc(SCC(=O)Nc3ccccc3N3CCOCC3)n12 the results were VDR inh -18%, Sfp PPTase inh 0%, Tau fluor cs -18%, Tau fibril ThT inconclusive, Tau FP inhib 8% and PLK1 PBD inh -2%.
For O=C1CSC(=S)N1/N=C/c1ccc(O)c(O)c1O the results were VDR inh inconclusive, Sfp PPTase inh 3.2µM*, Tau fluor cs inconclusive, Tau fibril ThT 3.5µM*, Tau FP inhib 7.1µM* and PLK1 PBD inh 0.95µM*.
C#CCOCCOCCOCCNc1nc(N2CCN(C(=O)[C@H](C(C)C)n3cc(CCO)nn3)CC2)nc(N2CCN(C(=O)[C@H]([C@@H](C)CC)n3cc(CCC(=O)O)nn3)CC2)n1 was read as VDR inh -8% and PLK1 PBD inh -10%.
Screening COc1ccc(/C=C/C(=O)c2ccccc2)cc1COc1ccccc1F returned VDR inh 10%, Sfp PPTase inh 89µM*, Tau fluor cs -14%, Tau fibril ThT -10%, Tau FP inhib -2% and PLK1 PBD inh 0%.
CC1=CC(=O)Nc2ncccc2O1 was read as PLK1 PBD inh -7%.
For C#CCCCO/N=C1/C[C@@H](O)[C@@H](O)[C@@H]2[C@@H]3C(=O)N(c4cccc(Oc5ccccc5)c4)C(=O)[C@H]3CC[C@H]12 the results were Sfp PPTase inh 18%, Tau fluor cs -11%[11.6 µM], Tau fibril ThT -7%[11.5 µM] and Tau FP inhib -7%[11.6 µM].
Screening C=CCOc1ccccc1/C=c1\sc2nc(=O)c(C)nn2c1=O returned VDR inh 71µM*, Sfp PPTase inh inconclusive, Tau fluor cs 9%, Tau fibril ThT -12%, Tau FP inhib 0% and PLK1 PBD inh inconclusive.
For O=c1oc2cc(O)ccc2s1 the results were VDR inh 28µM*!, Sfp PPTase inh -27%, Tau fluor cs -26%, Tau fibril ThT inconclusive, Tau FP inhib inconclusive and PLK1 PBD inh -19%.
Screening COc1cccc(N2C(=O)C3CCCN3C2=S)c1 (stereo not given) returned VDR inh -3%, Sfp PPTase inh -19% and PLK1 PBD inh 13µM*.

Screening results deposited in PubChem BioAssay by National Center for Advancing Translational Sciences (NCATS).
